Among the data in publication PMC5700166 are binding signal values, retold here.

What all share (assay): protein-binding microarray (PBM); PBM: ~300 nM protein, 6 mM HEPES pH 7.8, 80 mM KCl, 0.5 mM EDTA, 0.5 mM EGTA, 6% glycerol, 35 ng/ul poly-dIdC, 1% milk, 1 h, room temperature; Ap Aiptasia and Nv Nematostella (sea anemones) / Co Capsaspora / Aq Amphimedon (sponge) / Dm Drosophila / Hu human; RHD is the Rel homology domain; high values mean tight binding
Holding throughout (settings): dsDNA, one strand shown

One assay concerns the target T1, GST-Ap-NF-kB RHD (Exaiptasia pallida (Aiptasia), UniProt A0A913YAJ5 2-422).
T1 sequence: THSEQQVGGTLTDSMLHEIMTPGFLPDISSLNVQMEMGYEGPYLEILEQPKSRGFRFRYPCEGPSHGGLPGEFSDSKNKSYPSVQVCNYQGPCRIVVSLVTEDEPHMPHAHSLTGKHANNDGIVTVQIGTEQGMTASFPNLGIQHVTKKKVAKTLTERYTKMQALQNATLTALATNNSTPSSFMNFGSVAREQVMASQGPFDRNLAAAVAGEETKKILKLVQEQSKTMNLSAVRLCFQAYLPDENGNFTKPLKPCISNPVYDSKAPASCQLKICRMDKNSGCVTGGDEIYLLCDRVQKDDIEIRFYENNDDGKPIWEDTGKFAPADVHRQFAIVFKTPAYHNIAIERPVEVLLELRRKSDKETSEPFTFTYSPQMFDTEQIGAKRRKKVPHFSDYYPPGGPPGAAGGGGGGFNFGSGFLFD

Assay [1] addresses T2, GST-Nv-NF-kB (Ser allele) (Nematostella vectensis, UniProt A7UNT2 2-411).
T2 sequence: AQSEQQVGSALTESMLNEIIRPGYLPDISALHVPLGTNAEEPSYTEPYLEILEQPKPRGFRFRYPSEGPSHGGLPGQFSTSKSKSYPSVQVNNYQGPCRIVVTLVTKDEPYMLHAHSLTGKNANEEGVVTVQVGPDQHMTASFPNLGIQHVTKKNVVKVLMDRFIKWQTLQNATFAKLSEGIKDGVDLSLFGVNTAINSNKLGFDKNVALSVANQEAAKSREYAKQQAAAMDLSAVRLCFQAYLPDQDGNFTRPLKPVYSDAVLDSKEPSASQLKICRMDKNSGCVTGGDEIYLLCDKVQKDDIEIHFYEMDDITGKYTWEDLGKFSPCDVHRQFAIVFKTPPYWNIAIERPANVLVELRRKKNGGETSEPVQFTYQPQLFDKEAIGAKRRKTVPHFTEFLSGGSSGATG

Another assay concerns the target T3, GST-Co-NF-kB (Capsaspora owczarzaki, UniProt F1ARL5 200-546).
T3 sequence: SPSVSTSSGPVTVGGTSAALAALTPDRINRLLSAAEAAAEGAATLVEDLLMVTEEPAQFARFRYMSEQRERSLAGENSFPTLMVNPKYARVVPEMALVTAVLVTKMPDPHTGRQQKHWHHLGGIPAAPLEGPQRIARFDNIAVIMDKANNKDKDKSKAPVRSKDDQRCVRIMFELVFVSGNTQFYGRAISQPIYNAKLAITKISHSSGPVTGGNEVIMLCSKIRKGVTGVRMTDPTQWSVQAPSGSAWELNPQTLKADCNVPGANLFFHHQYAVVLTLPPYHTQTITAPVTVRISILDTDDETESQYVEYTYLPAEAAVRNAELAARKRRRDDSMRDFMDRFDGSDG

Another assay concerns the target T4, GST-Dm-Relish (Drosophila melanogaster, UniProt Q94527 99-473).
T4 sequence: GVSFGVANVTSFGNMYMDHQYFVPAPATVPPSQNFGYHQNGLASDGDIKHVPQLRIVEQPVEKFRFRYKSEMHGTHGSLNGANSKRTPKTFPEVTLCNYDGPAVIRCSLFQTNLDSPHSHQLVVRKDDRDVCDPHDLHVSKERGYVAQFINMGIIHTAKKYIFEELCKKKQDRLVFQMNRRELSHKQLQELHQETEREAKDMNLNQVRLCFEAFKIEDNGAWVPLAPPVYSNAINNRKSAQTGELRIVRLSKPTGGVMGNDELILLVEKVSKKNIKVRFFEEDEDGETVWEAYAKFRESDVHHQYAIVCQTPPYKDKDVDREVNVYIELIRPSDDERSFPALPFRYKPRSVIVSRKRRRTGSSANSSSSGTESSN

The next assay deals with T5, GST-Aq-NF-kB (Amphimedon queenslandica, UniProt A9Y5G7 2-389).
T5 sequence: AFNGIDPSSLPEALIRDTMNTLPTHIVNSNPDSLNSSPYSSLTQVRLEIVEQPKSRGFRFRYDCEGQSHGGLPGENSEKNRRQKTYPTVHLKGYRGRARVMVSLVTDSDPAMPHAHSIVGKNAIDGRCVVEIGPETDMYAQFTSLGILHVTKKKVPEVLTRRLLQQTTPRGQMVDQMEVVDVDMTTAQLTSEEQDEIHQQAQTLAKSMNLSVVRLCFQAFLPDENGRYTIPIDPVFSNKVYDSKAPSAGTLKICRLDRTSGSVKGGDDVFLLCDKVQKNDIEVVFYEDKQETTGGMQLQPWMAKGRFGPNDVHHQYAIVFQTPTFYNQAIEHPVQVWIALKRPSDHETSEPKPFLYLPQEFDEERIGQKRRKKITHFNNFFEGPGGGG

On to “CCGATTAACATCACTTCCCCCCCTGATGTTAATCGGGTCTTGATTCGCTTGACGCTGCTG”, for which the binding signal in the assay with GST-Ap-NF-kB RHD amounted to 5.69 z-score; in assay [1], 5.01 z-score; with GST-Co-NF-kB it was 8 z-score; with GST-Dm-Relish it was 4.33 z-score; in the assay with GST-Aq-NF-kB it was 4.94 z-score.
In the case of “CCGATTAACATCAACCCCCCCCGTGATGTTAATCGGGTCTTGATTCGCTTGACGCTGCTG”, the binding signal in the assay with GST-Ap-NF-kB RHD is 5.8 z-score; in assay [1], 2.64 z-score; in the assay with GST-Co-NF-kB, 6.25 z-score; with GST-Dm-Relish, 6.51 z-score; with GST-Aq-NF-kB, 4.08 z-score.
The like results for “CCGATTAACATCAGGGGGGGATATGATGTTAATCGGGTCTTGATTCGCTTGACGCTGCTG” were, in that order, 6.21 z-score, 5.63 z-score, 5.9 z-score, 4.91 z-score and 5.29 z-score.
Take “CCGATTAACATCATAAGGGGTGTTGATGTTAATCGGGTCTTGATTCGCTTGACGCTGCTG”: the results for the binding signal with GST-Ap-NF-kB RHD, with GST-Co-NF-kB and with GST-Aq-NF-kB were 2.3 z-score, 1.09 z-score and 1.91 z-score, respectively.
As to “CCGATTAACATCACGGACACCCCTGATGTTAATCGGGTCTTGATTCGCTTGACGCTGCTG”, the binding signal with GST-Ap-NF-kB RHD was found to be 1.65 z-score; with GST-Co-NF-kB, 1.34 z-score; with GST-Dm-Relish, 1.95 z-score; with GST-Aq-NF-kB, 2.16 z-score.
As for “CCGATTAACATCAGGGGGGGAGATGATGTTAATCGGGTCTTGATTCGCTTGACGCTGCTG”, the binding signal in the assay with GST-Ap-NF-kB RHD was 5.6 z-score; in the assay with GST-Co-NF-kB, 8.63 z-score; in the assay with GST-Dm-Relish, 3.66 z-score; with GST-Aq-NF-kB, 4.59 z-score.
Regarding “CCGATTAACATCAAGGGGGGGAGTGATGTTAATCGGGTCTTGATTCGCTTGACGCTGCTG”, the binding signal with GST-Ap-NF-kB RHD is 4.51 z-score; with GST-Co-NF-kB it was 7.82 z-score; in the assay with GST-Dm-Relish, 3.56 z-score; with GST-Aq-NF-kB it was 4.43 z-score.
Regarding “CCGATTAACATCAATCCCCCCCCTGATGTTAATCGGGTCTTGATTCGCTTGACGCTGCTG”, the binding signal was determined as 7.49 z-score with GST-Ap-NF-kB RHD, 7.2 z-score in the assay with GST-Co-NF-kB, 6.09 z-score in the assay with GST-Dm-Relish and 5.2 z-score with GST-Aq-NF-kB.
The like results for “CCGATTAACATCAGGCAACCCCATGATGTTAATCGGGTCTTGATTCGCTTGACGCTGCTG” were, in that order, 1.67 z-score, 1.23 z-score, 2.62 z-score and 1.4 z-score.
In the case of “CCGATTAACATCAGGTGTTCCCATGATGTTAATCGGGTCTTGATTCGCTTGACGCTGCTG”, the binding signal with GST-Ap-NF-kB RHD was found to be 1.43 z-score; with GST-Co-NF-kB it was 1.45 z-score; with GST-Dm-Relish it was 5.22 z-score; in the assay with GST-Aq-NF-kB, 2.04 z-score.
In the case of “CCGATTAACATCATGGGGGGGAATGATGTTAATCGGGTCTTGATTCGCTTGACGCTGCTG”, the binding signal with GST-Ap-NF-kB RHD stood at 6.87 z-score; with GST-Co-NF-kB it was 8.77 z-score; with GST-Dm-Relish it was 4.72 z-score; in the assay with GST-Aq-NF-kB, 5.36 z-score.
With “CCGATTAACATCAGGGCTTCCCATGATGTTAATCGGGTCTTGATTCGCTTGACGCTGCTG”, the binding signal came out at 1.44 z-score with GST-Ap-NF-kB RHD, 1.01 z-score with GST-Co-NF-kB, 8.36 z-score with GST-Dm-Relish and 3.5 z-score with GST-Aq-NF-kB.
As for “CCGATTAACATCAGGTAACCCCATGATGTTAATCGGGTCTTGATTCGCTTGACGCTGCTG”, the binding signal with GST-Ap-NF-kB RHD is 3.05 z-score; with GST-Co-NF-kB, 2.06 z-score; in the assay with GST-Dm-Relish, 6.29 z-score; with GST-Aq-NF-kB, 2.29 z-score.
For the sequence “CCGATTAACATCAGTCCCCCCCATGATGTTAATCGGGTCTTGATTCGCTTGACGCTGCTG”, the binding signal was found to be 5.83 z-score with GST-Ap-NF-kB RHD; 3.57 z-score in assay [1]; 6.28 z-score with GST-Co-NF-kB; 4.23 z-score with GST-Dm-Relish; 4.7 z-score with GST-Aq-NF-kB.
For the sequence “CCGATTAACATCAGGGGGGGGGATGATGTTAATCGGGTCTTGATTCGCTTGACGCTGCTG”, the binding signal is 6.37 z-score with GST-Ap-NF-kB RHD, 7.03 z-score with GST-Co-NF-kB, 5.78 z-score with GST-Dm-Relish and 5.02 z-score in the assay with GST-Aq-NF-kB.
“CCGATTAACATCAAGCCCCCCCTTGATGTTAATCGGGTCTTGATTCGCTTGACGCTGCTG”: the binding signal was found to be 4.63 z-score in the assay with GST-Ap-NF-kB RHD; 4.35 z-score in assay [1]; 3.04 z-score in the assay with GST-Co-NF-kB; 4.77 z-score with GST-Dm-Relish; 4.92 z-score with GST-Aq-NF-kB.
As to “CCGATTAACATCAAGGGGGGAGGTGATGTTAATCGGGTCTTGATTCGCTTGACGCTGCTG”, the binding signal with GST-Ap-NF-kB RHD is 4.12 z-score; in assay [1] it was 4.04 z-score; in the assay with GST-Co-NF-kB it was 5.65 z-score; in the assay with GST-Dm-Relish, 3.23 z-score; with GST-Aq-NF-kB, 4.07 z-score.
Take “CCGATTAACATCAGGACACCCCATGATGTTAATCGGGTCTTGATTCGCTTGACGCTGCTG”: the binding signal in the assay with GST-Ap-NF-kB RHD stood at 1.22 z-score; in the assay with GST-Co-NF-kB, 1.49 z-score; with GST-Dm-Relish, 1.93 z-score; in the assay with GST-Aq-NF-kB, 1.61 z-score.
In the case of “CCGATTAACATCAGGATATCCCATGATGTTAATCGGGTCTTGATTCGCTTGACGCTGCTG”, the binding signal with GST-Ap-NF-kB RHD is 2.32 z-score; with GST-Co-NF-kB it was 1.41 z-score; with GST-Dm-Relish it was 3 z-score; with GST-Aq-NF-kB it was 2.24 z-score.
On to “CCGATTAACATCACGGGGTGGCCTGATGTTAATCGGGTCTTGATTCGCTTGACGCTGCTG”, for which the binding signal with GST-Ap-NF-kB RHD stood at 1.24 z-score; with GST-Co-NF-kB, 1.78 z-score; in the assay with GST-Dm-Relish it was 1.37 z-score; with GST-Aq-NF-kB it was 1.55 z-score.
With “CCGATTAACATCAAGGGGGGAAATGATGTTAATCGGGTCTTGATTCGCTTGACGCTGCTG”, the binding signal is 6.16 z-score in the assay with GST-Ap-NF-kB RHD; 8.51 z-score in assay [1]; 7.79 z-score with GST-Co-NF-kB; 4.47 z-score in the assay with GST-Dm-Relish; 5.8 z-score in the assay with GST-Aq-NF-kB.
